Source: PubChem BioAssay (NCATS)
Records with an inconclusive call do not appear. A number with no mark means an inactive call. Calls of active or inactive are those of the source. The call rests on the fitted dose curve; in most records, active means well fitted cell-killing curve with a large enough effect; inconclusive means small, poorly fitted or top-dose-only effect, or effect the other way; inactive means flat fitted curve, though single readings scatter.

The molecules below were run on Tov-21-G (assay: Primary qHTS to identify gynecologic anti-cancer compounds using libraries of approved drugs and bioactive compounds (AID 1345084; further: nearly all actives have a fitted effect of over 55% in size)). Details: Gynecologic cancer cell panel viability, ATPlite luminescence, 48 h; series mostly up to 57.5 µM.
Summary of the method: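 ATP-based viability (ATPlite), 1,000 cells/well, 16 h pre-incubation, 48 h compound at 37 C, 5% CO2, 15 min RT before read.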
On the % scale 0 is the no-effect control and ±100 the full control effect; potency means the concentration at half of the fitted maximal effect.

SMILES	Potency	activity change, negative = cytotoxicity
C/C1=C\[C@@H](C)C[C@@H](C)[C@@H](Cc2cnco2)OC(=O)/C(C)=C/[C@@H](C)C[C@@H](C)[C@@H](Cc2cnco2)OC1=O	inactive	–
C=CC(=O)N1CCC[C@@H](n2nc(-c3cccc(C(=O)Nc4ccc(C(C)C)c(C)c4)c3)c3c(N)ncnc32)C1	14.1 µM (active)	–
COc1ccc(C2(CNC(=O)c3ccc(NC(=O)c4ccco4)cc3)CCOCC2)cc1	inactive	–
C=C1C(=O)O[C@H]2/C=C(/C)[C@@H](OC(C)=O)C/C=C(\C)C[C@@H](OC(=O)/C(=C/C)COC(=O)/C(=C/C)CO)[C@@H]12	8.91 µM (active)	–
O=C(NCC1(N2CCN(c3ccccc3)CC2)CCOCC1)c1cccnc1Sc1ccccc1	inactive	–
C[C@@H](N[C@H]1CCCC[C@@H]1NC(=O)c1ccc(Cl)cc1)c1cccc2ccccc12	inactive	–
CN1CCC(NC(=O)c2cc(-c3c(O)cc(O)cc3Oc3ccc([N+](=O)[O-])cc3)on2)CC1	0.562 µM (active)	–
O=C1C(Cc2ccc(O)cc2)N2C(=O)CCN(C(=O)NCc3ccccc3)C2CN1Cc1cccc2ccccc12 (stereo not given)	7.94 µM (active)	–
O=C(CCl)Nc1cccc(NC2=NS(=O)(=O)c3ccccc32)c1	inactive	–
C=C(C)C(=O)O[C@H]1C[C@@](C)(O)C2(O)CCC(C)(/C=C3/OC(=O)C(COC)=C31)O2 (stereo not given in full)	10 µM (active)	–
CC(C)S(=O)(=O)NC[C@H](C)c1ccc(-c2ccc(CCNS(C)(=O)=O)cc2)cc1	inactive	–
O=C(Nc1cccc2cccnc12)c1ccc(N2C(=O)[C@@H]3C4C=CC(C4)[C@@H]3C2=O)cc1	31.6 µM (active)	–
CCN(Cc1cc(Nc2nc(C)cn3c(-c4cn[nH]c4)cnc23)sn1)C(C)(C)CO	0.355 µM (active)	–
C=CC(C)(O)CC/C=C(\C)C(=O)OC1C(O)C(CO)OC(OC(=O)C23CCC(C)(C)CC2C2=CCC4C5(C)CCC(OC6OC(COC7OCC(OC(C)=O)C(O)C7OC7OC(COC(C)=O)C(O)C(O)C7OC(C)=O)C(O)C(O)C6OC6OCC(O)C(O)C6O)C(C)(C)C5CCC4(C)C2(C)C(O)C3O)C1OC1OCC(OC2OCC(O)C(OC3OCC(O)C(O)C3O)C2O)C(O)C1O (stereo not given)	–	-26.1% [at 6.55 µM]
Cc1nc2ccc(-n3ncc(C(=O)c4cc5ccccc5[nH]4)c3N)cc2[nH]1	28.2 µM (active)	–
Cc1cc(C)c2c(c1)C(N(Cc1cc(C(F)(F)F)cc(C(F)(F)F)c1)c1nnn(C)n1)CCCN2CC1CCC(C(=O)O)CC1 (stereo not given)	inactive	–
COC(=O)CC(O)CC(O)/C=C/c1c(C)ccc2c1C(OC(C)=O)CC(C)C2 (stereo not given)	inactive	–
CC[C@@H](C)Nc1cc(C(=O)NC2CC3CC[C@@H](C2)N3c2ccc(C(=O)C3CC3)cn2)c(C)cc1C(N)=O (stereo not given in full)	0.398 µM (active)	–
C=C[C@@]1(C)C=C2C(=O)C(O)=C3[C@](C)(C(=O)O)CC[C@@H]4C[C@]34[C@]2(O)C(=O)C1	11.2 µM (active)	–
C=C1C(=O)OC2/C=C(/C)C3=CC(=O)C(C)(CC(OC(=O)/C(C)=C/COC(C)=O)C12)O3 (stereo not given)	11.2 µM (active)	–
C=C1C(=O)O[C@@H]2C(OC(=O)/C(C)=C\C)/C(C)=C\C(=O)/C=C(\C)C[C@H](O)[C@@H]12 (stereo not given in full)	10 µM (active)	–
CCN1CCN(Cc2ccc(NC(=O)c3ccc(C)c(Oc4ncnc5[nH]c(C)cc45)c3)cc2C(F)(F)F)CC1	11.2 µM (active)	–
N#CSc1cc(SC#N)c(N)nc1N	–	-3.87% [at 11.6 µM]
CCCC1(CCC)CCC2(CCN(CCCN(CC)CC)C2)CC1	6.31 µM (active)	–
CCN1CCN(Cc2ccc(NC(=O)c3ccc(C)c(Oc4ccnc5[nH]ccc45)c3)cc2C(F)(F)F)CC1	12.6 µM (active)	–
